Screens (PubChem)
A selection: hits, their analogues and other compounds. The true share with any hit is near 3%.
ABHD5-PLIN5 inh: ABHD5-PLIN5 interaction inhibitors, primary screen, cell lysate, split luciferase complementation, luminescence; AID 602281, 2012; Split G. princeps luciferase complementation, 4 h; Perilipin-5 (Homo sapiens) + 1-acylglycerol-3-phosphate O-acyltransferase ABHD5 (Homo …; 360,000 tested, 0.78% active; inhibition, % at 4 µM;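 active = inhibition above the mean inhibition across every tested compound plus 3 SD, cut at about 22% in these data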;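 also: 0% = DMSO only wells and the 100% control is not disclosed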
Target sequence (Q00G26 whole entry, looked up): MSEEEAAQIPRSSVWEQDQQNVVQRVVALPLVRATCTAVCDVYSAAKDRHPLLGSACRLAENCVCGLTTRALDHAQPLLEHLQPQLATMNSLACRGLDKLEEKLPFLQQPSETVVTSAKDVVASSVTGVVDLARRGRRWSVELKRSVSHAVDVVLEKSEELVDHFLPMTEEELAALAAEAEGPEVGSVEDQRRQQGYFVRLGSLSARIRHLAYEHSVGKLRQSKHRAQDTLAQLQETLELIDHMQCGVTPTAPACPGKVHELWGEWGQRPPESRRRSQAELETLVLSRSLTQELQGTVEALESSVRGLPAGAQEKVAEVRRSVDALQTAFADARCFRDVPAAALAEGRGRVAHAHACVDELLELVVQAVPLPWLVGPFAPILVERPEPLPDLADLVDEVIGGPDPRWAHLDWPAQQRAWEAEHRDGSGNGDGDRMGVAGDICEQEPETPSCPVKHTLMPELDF
Target sequence (Q8WTS1 whole entry, looked up): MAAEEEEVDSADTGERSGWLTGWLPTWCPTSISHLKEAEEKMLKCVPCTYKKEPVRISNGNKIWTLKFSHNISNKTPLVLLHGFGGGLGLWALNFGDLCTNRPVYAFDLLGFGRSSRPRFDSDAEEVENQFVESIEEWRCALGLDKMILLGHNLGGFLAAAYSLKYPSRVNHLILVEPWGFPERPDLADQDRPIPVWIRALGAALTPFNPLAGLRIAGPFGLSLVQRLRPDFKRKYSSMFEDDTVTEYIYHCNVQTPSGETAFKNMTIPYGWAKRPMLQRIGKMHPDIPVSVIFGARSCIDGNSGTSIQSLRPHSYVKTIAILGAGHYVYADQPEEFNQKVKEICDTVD
CF NFkB block: inhibitors of PAF-induced NF-kB signaling, primary screen, cell-based, GFP fluorescence, uHTS; AID 588850, 2011; 360,000 tested, 0.86% active; KKLEB NF-kB-GFP reporter, GFP fluorescence overnight; inhibition, % at 5 µM;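 active = at least 50% inhibition at 5 µM, scaled per plate between neutral and stimulator controls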;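 also: PAF is a Pseudomonas aeruginosa culture filtrate used as stimulus; plate controls were PAF-stimulated DMSO wells for no effect and unstimulated DMSO wells for full effect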
KKLEB tox: cytotoxicity in KKLEB CF airway cells, primary screen, cytotoxicity control for CF NF-kB inhibitor project, cell-based, uHTS, fluorescence assay plates; KKLEB CF airway cells viability, ATPlite luminescence, overnight; active compounds read low; cells stimulated with P. aeruginosa culture filtrate; activity change (cytotoxicity), % at 5 µM; 360,000 tested, 0.36% active; AID 602141, 2011;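 active = corrected activity change at or below -50% at 5 µM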
TRPM1 prom inh: inhibitors of MITF-dependent TRPM1 promoter reporter, primary screen, cell-based, SK-MEL-5, single point, luciferase | SK-MEL-5 TRPM1 promoter luciferase, 24 h | inhibition, % at 12.5 µM | 330,000 tested, 0.83% active | AID 488899, 2010;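 active = mean inhibition across replicates of 60% or more, whatever share of single replicates reaches that level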
Peg3 prom inh: Peg3 promoter-driven luciferase inhibitors, primary screen, cell-based, HeLa, luciferase luminescence; HeLa PEG-Prom luciferase reporter, overnight; inhibition, % at 20 µM; 360,000 tested, 1.7% active;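 active = inhibition of at least 50% at 20 µM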
HIF-2a inh: HIF-2a reporter inhibitors, primary screen, luminescence, 786-0 RCC cells. 786-0 RCC cells HIF-2a reporter, luciferase luminescence, overnight. inhibition, % at 18.8 µM. 360,000 tested, 0.72% active. AID 624352, 2012;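 active = inhibition of the luminescence signal of 40% or more relative to plate controls, in a single-dose primary screen at 18.75 µM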
The depositor's hits bear a star; ? = inconclusive; . = no result given; ! = not confirmed by another sample.

SMILES	ABHD5-PLIN5 inh	CF NFkB block	KKLEB tox	TRPM1 prom inh	Peg3 prom inh	HIF-2a inh
O=C1C=C(N2CCN(c3ccccn3)CC2)C(=O)c2c(O)ccc(O)c21	-5	38	-10	92*	0	1
CCOCCCNC(=O)/C(C#N)=C/c1ccc([N+](=O)[O-])o1	8	-6	9	61*	101*	34
CC(C)(C)NS(=O)(=O)c1ccc(NC(=S)NC(=O)C2CC2)cc1	7	-2	11	6	6	12
Cc1noc(C)c1COc1ccccc1C(=O)NC(C)c1ccc(Cl)cc1 (stereo unspecified)	1	1	-19	11	16	8
COc1ccc(CCNC(=O)c2nn(C)c3c2CS(=O)(=O)c2ccccc2-3)cc1OC	5	3	-2	2	22	5
C[C@@H](C(=O)N1CCNCC1)n1cc(CCCN=C(N)N)nn1	-10	-19	8	-12	-6	-6
Cc1ccc(NC(=O)CN2C(=O)NC(Cc3c[nH]c4ccccc34)C2=O)cc1 (stereo unspecified)	-3	-14	-5	17	12	16
CCN(CC)S(=O)(=O)c1cccc(C(=O)N/N=C/c2ccc([N+](=O)[O-])o2)c1	-3	-13	12	85*	5	5
COc1cccc(CNC(=O)C2=Cc3cccc(OC)c3OC2)c1	2	18	-1	-1	58*	1
CN(C)c1ncc(C2=C(Cl)C(=O)C(N3CCCC3)=C(Cl)C2=O)s1	-2	0	2	60	57*	4
CCC(C)Nc1nc(N)c([N+](=O)[O-])c(Nc2ccccc2OC)n1 (stereo unspecified)	-3	36	-9	0	60*	12
COc1ccc(C(CNC(=O)Cc2cc(OC)c(OC)c(OC)c2)N2CCCC2)cc1 (stereo unspecified)	7	-4	0	-12	0	18
Cc1ccnc(N2C(=O)c3cccc4c([N+](=O)[O-])ccc(c34)C2=O)c1	0	-5	-5	13	108*	18
Cc1c(CN2CCC(C(=O)Nc3cccc(-c4cccc(Cl)c4)c3)CC2)cnn1C	11	13	-14	-4	69*	16
Cc1[nH]c2ccccc2c1C(=O)CCl	9	64*	-4	?	93*	19
C#CCOCCOCCOCCNc1nc(N2CCN(C(=O)Cn3cc(CCCCN)nn3)CC2)nc(N2CCN(C(=O)[C@H](C(C)C)n3cc(CCO)nn3)CC2)n1	6	-8	6	-8	2	5
CCCCCC1NC(=O)NC1CCCCCC(=O)O (stereo unspecified)	-5	15	-11	4	0	10
Cc1nc2ccccn2c1C(=O)N/N=C/c1ccc([N+](=O)[O-])o1	-5	-7	-2	69*	15	-3
CC(C)(CO)NCc1c(OCc2ccc(Cl)cc2)ccc2ccccc12	9	11	-1	-10	54*	-54
CCOC(=O)c1c(Nc2ccc(Cl)cc2)sc(/C=C2\C=Nc3ccccc32)c1O	4	26	-51*!	4	27	3
COc1ccccc1/C=C1\SC(=S)N(CCC(=O)N2CCN(C)CC2)C1=O	11	-12	0	7	7	11
CN(C(=O)CN1C(=O)S/C(=C\c2ccc(F)cc2)C1=O)C1CCS(=O)(=O)C1 (stereo unspecified)	1	14	12	-24	-12	3
COc1ccc(OCC(=O)Nc2cccc(S(=O)(=O)N(C)c3ccccc3)c2)c([N+](=O)[O-])c1	4	6	-16	-10	13	-2
O=C(CN1C(=O)/C(=C/c2ccc(F)cc2)SC1=S)N1CCN(CCc2ccccn2)CC1	-7	-4	4	10	51*	7
COc1ccc(CCNC(=O)c2ccc(-c3cccc([N+](=O)[O-])c3)o2)cc1OC	0	-21	-14	-4	15	-19
